The source of these data is PubChem BioAssay (NCI).

Where “and” joins values, the source holds several entries; their conditions need not be identical. Equal values may be shown once. The panel holds about 83,000 compounds, 20% with a hit somewhere; the sample as a whole holds those more often.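 Values shown are percent growth following 48 h exposure of cells in 96-well plates to a single concentration of compound; below 10 was considered active.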 Calls of active or inactive are those of the source.

In this assay the test system is SN12C renal. Description: NCI-60 one-dose screen, 48 h (100 = growth as untreated, 0 = no growth, -100 = all killed). Conditions: 10 µM unless noted.
Consider `N#Cc1nc(-c2ccccc2)oc1N1CCC(C2(C(F)(F)F)N=N2)CC1`, for which the growth is 119% (inactive).

For the molecule `CNC(=O)c1cc(N2CCc3cc(NC(=O)Nc4ccc(N5CCOCC5)c(C(F)(F)F)c4)ccc32)ccn1`, the growth was 15% (inactive).

With `O=C(CCCCCCNC(=O)C(O)(O)C(F)(F)F)Nc1ccc(Br)cc1`, the growth is 20.1% (inactive).

Take `Cc1csc(/N=C(N)/N=C(\N)c2cccnc2)n1`: the growth was 80.1% (inactive).

With `C=C1CCc2nc(SCC(=O)O)ccc2N1`, the growth was 97.1% (inactive).

On to `CCCCOc1ccc(S(=O)(=O)N2CCN(c3nc(C)cc(N4CCOCC4)n3)CC2)cc1`, for which the growth is 40.4% (inactive).

As to `CCn1c2ccc(/C=N/N(C)S(=O)(=O)CCN(C)C)cc2c2cc(/C=N/N(C)S(=O)(=O)CCN(C)C)ccc21`, the growth was 33.3% (inactive).

As for `NCCNC(=O)c1cccc(COc2ccccc2NC(=O)c2cc(Br)c(Br)[nH]2)c1`, the growth is 92.6% (inactive).

Turning to `CNC(=O)Nc1ccc(Nc2cc(-c3ccc(-n4cccn4)cc3)[nH]n2)c(C)c1`, the growth is 101% (inactive).

Turning to `CCN(CC)c1ccc(/C=N/NC(=O)c2ccc(S(N)(=O)=O)cc2)c(O)c1`, the growth was 28.3% (inactive).

`COc1cc(-c2nc(-c3ccccc3)[nH]c2-c2ccnc(NCCCNS(=O)(=O)c3cccc(F)c3)n2)ccc1F`: the growth was 93.8% (inactive).

Take `C/C=C/CC(C)C(O)[C@H](NC(=O)[C@@H]1CCCN1C(=O)[C@](C)(CC)NC(=O)CCCCCCCCC)C(=O)N[C@@](C)(CC)C(=O)N[C@@H](CCC(N)=O)C(=O)N[C@H](CCC(N)=O)C(=O)NC(C)(C)C(=O)NC(C)(C)C(=O)N[C@@H](CCC(N)=O)C(=O)N[C@H](CC(C)C)C(=O)N[C@H](CO)CC(C)C` (some centres undefined): the growth is 28.8% (inactive) and -51.5% (active).

For the molecule `O=S(=O)(NCCCNc1nccc(-c2[nH]c(-c3ccccc3)nc2-c2ccc(F)c(O)c2)n1)c1ccc(C(F)(F)F)cc1`, the growth was 67.7% (inactive).

In the case of `N#Cc1c(-c2cccs2)c(C#N)c(=O)n(Cc2nc3ccccc3[nH]2)c1N`, the growth is 91.8% (inactive).

For the molecule `Cc1ccc2c(n1)C(=O)C(Cl)=C(Nc1ccccc1C(=O)OC(C)(C)C)C2=O`, the growth is 52.6% (inactive).

Consider `Brc1cccc(-c2cc(-c3ccc4c(c3)OC=CO4)[nH]n2)c1`, for which the growth is 59.3% (inactive).

As for `CN1CCN(CCCCCC(=O)Nc2nc(-c3cccc(NS(=O)(=O)c4cccc5c(N(C)C)cccc45)c3)cs2)CC1`, the growth is 70.6% (inactive).

Take `O=C(CSc1nnc(-c2ccc(Cl)cc2)n1-c1ccccc1)Nc1ccc(Cl)cc1`: the growth was 16.3% (inactive).

Take `NC1[C@H]2CN(c3cnc(C(=O)Nc4cc(F)cc5cccnc45)cn3)C[C@@H]12` (some centres undefined): the growth is 69.8% (inactive).

With `CC1CCN(CC(=O)Nn2c(COc3ccccc3)nc3ccccc3c2=O)CC1`, the growth was 96.3% (inactive).

On to `CCCCSC1=C(Cl)CN(c2ccccc2)C1=O`, for which the growth was 94.6% (inactive).

As to `CC1=Cc2ccccc2OC12C=Cc1ccccc1O2` (centres undefined), the growth is 102% (inactive).

`Brc1ccc(-c2cc(-c3ccc4c(c3)OC=CO4)n[nH]2)s1`: the growth was 99.1% (inactive).

Regarding `CC1=C(C)C(=O)C(Nc2cccc(C(=O)OC(C)(C)C)c2)=CC1=O`, the growth is 61.3% (inactive).

In the case of `CCCC/C(=C\c1ccc(O)c(O)c1)C(=O)NC(Cc1ccccc1)C(=O)C(=O)NCCc1ccc(OC)cc1` (centres undefined), the growth is 95.3% (inactive).

Take `CCN(CC)c1ccc(/C=N/NC(=O)c2ccc(NS(C)(=O)=O)cc2)c(O)c1`: the growth is 31.4% (inactive).

With `O=C(/C=C/C=C/c1csc(Br)n1)NO`, the growth was 95.1% (inactive).

In the case of `O=C(CCCCCCNC(=O)C(O)(O)C(F)(F)F)Nc1ncc(-c2ccc(Br)cc2)s1`, the growth is 0.547% (active).

On to `Cc1cc(C)cc(NC2=C(Cl)C(=O)c3nc(C)ccc3C2=O)c1`, for which the growth is 8.28% (active).

Take `C[C@@H]1OCC2(CCN(c3cnc(C(=O)Nc4cc(F)cc5cccnc45)cn3)CC2)[C@@H]1N`: the growth was 59.6% (inactive).

Regarding `CN1CCN(c2ccc(Nc3nc(NCCCNS(=O)(=O)c4ccccc4)c4sccc4n3)cc2)CC1`, the growth was 72.7% (inactive).

In the case of `CCCCCCNC(=O)Oc1ccc(/C(=C(/C)c2ccc(OC)cc2)c2ccc(OCCN3CCCCCC3)cc2)cc1`, the growth was 14.5% (inactive).

Regarding `O=[N+]([O-])c1ccc(NC(=S)NNC(=S)Nc2ccc(Br)cc2)cc1`, the growth is 88.3% (inactive).

As for `C#C[C@]1(O)CC[C@H]2[C@@H]3CC=C4c5sc(N6CCN(C)CC6)nc5CC[C@]4(C)[C@H]3CC[C@@]21C`, the growth is 76.6% (inactive).
